Bioassay records: PubChem BioAssay, National Center for Advancing Translational Sciences (NCATS)
Shown are actives, neighbours in structure and some others; about 21% of the full set was active somewhere.
Gal4-VP16 FLuc = Gal4-VP16 reporter inhibition counter-screen | Drosophila S2 Gal4-VP16 UAS-luciferase, luminescence, 20 h | Potency, µM (series often up to 53.6 µM), without a hit: at the top dose activity, negative = inhibition, hits mostly inhibitors | 310,000 compounds, 3.5% hits;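 note: Gal4-VP16 expression switched on by copper sulfate through the metallothionein promoter; potency is the fitted concentration of half-maximal effect; nearly all actives have a fitted effect of over 50% in size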
IL1B secr inh = inhibitors of inflammasome signaling (IL-1 beta secretion); 360,000 compounds, 4.7% hits; activity change, % at 57.5 µM; THP-1 LPS/ATP IL-1B secretion, AlphaLISA, 16 h; stronger effect = lower value; in the data active = activity change below about -50%; inconclusive = mostly about -30% to -49%
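Secreted IL-1B measured by AlphaLISA bead assay after 16 h compound exposure of THP-1 cells; compounds (final up to 57.5 uM) added 1 h before LPS (250 ng/mL) and ATP (1.25 mM) stimulation; lower signal means less secretion.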
TDP1 cell CPT = DT40-hTDP1 cell growth loss with CPT; Potency, µM (series often up to 46.2 µM), without a hit: top-dose activity change, negative = growth inhibition, usual class: inhibitors; AID 686979; 420,000 compounds, 12% hits; chicken DT40 Tdp1-/-;hTDP1 cells + 20 nM CPT, ATP luminescence, 48 h; note: potency is the fitted concentration of half-maximal effect; nearly all actives have a fitted effect of over 55% in size
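Cell growth measured by CellTiter-Glo luminescence after a minimum 48 h, 37 C compound exposure with 20 nM CPT in Tdp1-knockout DT40 cells stably expressing hTDP1, seeded 400/well; qHTS titration format.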
ELG1 repair inh = ELG1-dependent DNA repair inhibition; HEK293T ELG1-luciferase reporter, luminescence, 16 h; DNA damage induced by 5-fluorouridine; Potency, µM (series often up to 46.1 µM), for the others: top-dose activity change, negative = inhibition, usual class: inhibitors; 330,000 compounds, 2.3% hits; note: potency is the fitted concentration of half-maximal effect; nearly all actives have a fitted effect of over 55% in size
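Step one: seed 2,000 cells per well. Step two: pin-transfer compound or DMSO alongside 5-fluorouridine. Step three: incubate 16 hr, 37 °C, 5% CO2. Step four: add ONE-Glo, wait 30 min, read luminescence.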
TDP1 cell noCPT = qHTS for Inhibitors of human tyrosyl-DNA phosphodiesterase 1 (TDP1): qHTS in cells in absence of CPT. DT40 Tdp1-/- hTDP1 cells, no CPT, ATP luminescence, 48 h. Potency, µM (top dose mostly 46.2 µM), without a hit: top-dose activity change, negative = growth inhibition, actives largely listed as inhibitors. 420,000 compounds, 15% hits; note: potency is the fitted concentration of half-maximal effect; nearly all actives have a fitted effect of over 55% in size
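Chicken DT40 Tdp1-/- cells stably complemented with human TDP1 were seeded at 400 cells/well with DMSO in place of 20 nM camptothecin. After compound pinning, cells grew at least 48 hr at 37 °C; viability read by CellTiter-Glo luminescence.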
RORg inh = ROR gamma (mouse) transcription inhibition; Drosophila S2 Gal4-RORgamma UAS-luciferase reporter, 20 h; Potency, µM (highest dose often 53.6 µM), for inactives: at the highest dose activity change, negative = inhibition, most hits filed as inhibitors; P51450; 310,000 compounds, 5.4% hits; note: potency is the fitted concentration of half-maximal effect; nearly all actives have a fitted effect of over 60% in size
Target sequence (P51450 whole entry, looked up, the tested form may be a part): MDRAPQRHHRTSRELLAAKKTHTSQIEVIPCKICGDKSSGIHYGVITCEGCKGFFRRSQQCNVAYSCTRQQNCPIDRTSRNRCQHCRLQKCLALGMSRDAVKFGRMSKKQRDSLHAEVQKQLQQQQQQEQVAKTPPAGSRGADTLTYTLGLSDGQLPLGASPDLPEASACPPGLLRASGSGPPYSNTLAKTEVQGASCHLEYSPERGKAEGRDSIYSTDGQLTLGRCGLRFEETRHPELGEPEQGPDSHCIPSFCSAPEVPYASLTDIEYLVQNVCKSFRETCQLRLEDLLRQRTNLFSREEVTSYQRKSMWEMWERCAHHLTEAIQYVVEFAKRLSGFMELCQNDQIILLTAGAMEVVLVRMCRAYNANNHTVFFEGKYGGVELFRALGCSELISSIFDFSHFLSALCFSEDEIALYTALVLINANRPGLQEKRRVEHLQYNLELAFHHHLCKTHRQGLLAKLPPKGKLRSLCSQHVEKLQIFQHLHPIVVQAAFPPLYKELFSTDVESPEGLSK
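Luciferase reporter read in Schneider cells carrying Gal4-RORγ (mouse) and UAS-Photinus luciferase; cells given compound 1 h before 700 uM copper sulfate induction, then incubated 20 h at ambient temperature.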
Starred values were filed as active, the others as inactive; [ ] = dose if it differs, or a comment. Unless noted, calls come from the whole dose curve; as a rule, active = well fitted curve in the direction sought with a large enough effect; inconclusive = small, poorly fitted or top-dose-only effect, or another doubt; inactive = no such curve, though single readings can be large; an effect the other way counts as inactive or inconclusive. % is set by controls: 0 for no effect and ±100 for the full control effect.

What do the screens show for `O=C(CC1SC(=Nc2ccccc2)N(Cc2ccccn2)C1=O)Nc1ccc(Br)cc1` (stereo not drawn)?
Gal4-VP16 FLuc: -6.8%; IL1B secr inh: inconclusive; TDP1 cell CPT: 16.4µM*; ELG1 repair inh: -9.6%; TDP1 cell noCPT: 10.3µM*; RORg inh: inconclusive

What do the screens show for `Cc1cccc(NCc2nc3ccccc3n2C)c1`?
Gal4-VP16 FLuc: -4.3%; IL1B secr inh: 4.8; TDP1 cell CPT: -7.4%; ELG1 repair inh: inconclusive; TDP1 cell noCPT: -5.8%; RORg inh: -19.2%

What do the screens show for `CCNc1ncc2nc(-c3cccs3)c(=O)n(CCc3ccccc3)c2n1`?
Gal4-VP16 FLuc: 4.1%; TDP1 cell CPT: inconclusive; TDP1 cell noCPT: inconclusive; RORg inh: 3.7%

What do the screens show for `CC(=O)C1=CCC(c2ccc(C)cc2)N(S(=O)(=O)c2ccc(C)cc2)C1` (stereo not drawn)?
IL1B secr inh: 24.8; TDP1 cell CPT: inconclusive; TDP1 cell noCPT: inconclusive

Results for Cc1c(Cl)cccc1NC(=S)NNS(=O)(=O)c1ccc([N+](=O)[O-])cc1 ?
Gal4-VP16 FLuc: 7.08µM*; IL1B secr inh: 12.0; TDP1 cell CPT: 5.5%; ELG1 repair inh: -20.3%; TDP1 cell noCPT: 3.4%; RORg inh: 4.47µM*

Results for O=C(COc1ccc(Br)cc1CNC1CCCCC1)NCCc1ccccc1 ?
Gal4-VP16 FLuc: -10.1%; IL1B secr inh: -97.4*; TDP1 cell CPT: 18.4µM*; ELG1 repair inh: inconclusive; TDP1 cell noCPT: 16.4µM*; RORg inh: -3.6%

What do the screens show for `Cc1sc2nc3c(SC(C)C(=O)O)cc(C(=O)c4ccccc4O)cn3c(=O)c2c1C` (stereo not drawn)?
Gal4-VP16 FLuc: -12.5%; IL1B secr inh: inconclusive; TDP1 cell CPT: -3.2%; ELG1 repair inh: 9.9%; TDP1 cell noCPT: 1.8%; RORg inh: -12.1%

How did CNC(=O)c1[nH]cnc1C(=O)Nc1ccc(Cl)cc1 do in these assays?
Gal4-VP16 FLuc: 7.08µM*; IL1B secr inh: -12.2; TDP1 cell CPT: -29.1%; ELG1 repair inh: inconclusive; TDP1 cell noCPT: inconclusive; RORg inh: 3.98µM*

Results for O=C(NCc1ccc(Cl)cc1)C1CCN(S(=O)(=O)Cc2ccccc2)CC1 ?
TDP1 cell CPT: -15.7%; TDP1 cell noCPT: -1.4%

What do the screens show for `CC(Sc1ccc(S(=O)(=O)N2CCN(C)CC2)cn1)C(=O)NC1CCCCC1` (stereo not drawn)?
IL1B secr inh: -12.7; TDP1 cell CPT: -2.2%; ELG1 repair inh: inconclusive; TDP1 cell noCPT: -3.3%

How did CCOC(=O)c1cc2c(N)c(C(=O)c3cc(C#N)c(SC)nc3C)sc2nc1C do in these assays?
Gal4-VP16 FLuc: -2.7%; IL1B secr inh: 15.0; TDP1 cell CPT: 13µM*; ELG1 repair inh: 0.0%; TDP1 cell noCPT: 10.3µM*; RORg inh: 21.2%

How did S=C(NCc1ccccn1)Nc1ccccc1Cl do in these assays?
Gal4-VP16 FLuc: inconclusive; IL1B secr inh: -5.9; TDP1 cell CPT: inconclusive; ELG1 repair inh: inconclusive; TDP1 cell noCPT: inconclusive; RORg inh: 10µM*

Results for N=c1n(CCN2CCCCC2)c2ccccc2n1CC(=O)c1ccc(Cl)c(Cl)c1 ?
Gal4-VP16 FLuc: -8.9%; TDP1 cell CPT: inconclusive; ELG1 repair inh: inconclusive; TDP1 cell noCPT: inconclusive; RORg inh: 24.1%

Results for O=C(NC(=S)Nc1ccc(CN2CCOCC2)cc1)c1cccc(F)c1 ?
IL1B secr inh: -11.1; TDP1 cell CPT: inconclusive; ELG1 repair inh: 8.8%; TDP1 cell noCPT: inconclusive

What do the screens show for `CCN(CC)CCNC(=O)c1ccc(NC(=O)c2ccc(S(=O)(=O)N3CCCCCC3)cc2)cc1`?
IL1B secr inh: -7.8; TDP1 cell CPT: inconclusive; ELG1 repair inh: inconclusive; TDP1 cell noCPT: inconclusive

Results for CCCCN(C=O)c1c(CC)nc2c(OCc3cc(Cl)cc(Cl)c3)cccn12 ?
IL1B secr inh: -21.2; TDP1 cell CPT: inconclusive; TDP1 cell noCPT: inconclusive

Results for CCc1cccc(N2C(=O)N(Cc3c(F)cccc3Cl)c3ccccc3S2(=O)=O)c1 ?
TDP1 cell CPT: -28.6%; TDP1 cell noCPT: inconclusive

What do the screens show for `COc1cc(C(=O)Nc2nnc(CC(C)C)s2)c([N+](=O)[O-])cc1OC`?
Gal4-VP16 FLuc: 6.1%; IL1B secr inh: 15.1; TDP1 cell CPT: -3.0%; ELG1 repair inh: -11.7%; TDP1 cell noCPT: -5.5%; RORg inh: 3.1%

What do the screens show for `O=C(c1cn(-c2ccccc2)nc1-c1ccncc1)n1nnc2ccccc21`?
IL1B secr inh: -17.9; TDP1 cell CPT: 16.4µM*; TDP1 cell noCPT: -29.3%

What do the screens show for `COc1ccccc1CCNC(=O)C1CCN(c2nnc(-n3cccc3CNc3ccc(C)cc3)s2)CC1`?
TDP1 cell CPT: 18.4µM*; TDP1 cell noCPT: 23.1µM*

What do the screens show for `COc1cc(-c2cc(C(=O)NCc3ccc(S(N)(=O)=O)cc3)c3ccccc3n2)cc(OC)c1OC`?
Gal4-VP16 FLuc: 1.5%; IL1B secr inh: -61.8*; TDP1 cell CPT: inconclusive; ELG1 repair inh: 13µM*; TDP1 cell noCPT: inconclusive; RORg inh: -17.0%

Results for COc1ccccc1C1C2CCCCC2(O)CCN1CC(=O)Nc1ccccc1 (stereo not drawn) ?
Gal4-VP16 FLuc: 10.2%; IL1B secr inh: 28.2; TDP1 cell CPT: inconclusive; ELG1 repair inh: -5.9%; TDP1 cell noCPT: inconclusive; RORg inh: 29.6%

How did COc1cc(Nc2nc3c(N)cc(C(F)(F)F)cc3nc2-c2ccccc2)cc(OC)c1OC do in these assays?
IL1B secr inh: 6.8; TDP1 cell CPT: inconclusive; TDP1 cell noCPT: 13µM*

What do the screens show for `Cc1ccccc1CNC(=O)C1CCN(c2nnc(N3CCCC3=O)s2)CC1`?
Gal4-VP16 FLuc: -0.3%; IL1B secr inh: -4.6; TDP1 cell CPT: 4.3%; ELG1 repair inh: 3.4%; TDP1 cell noCPT: -1.5%; RORg inh: -12.9%

What do the screens show for `Cc1cccc(N2CCN(C(c3ccncc3)c3nnnn3C(C)(C)C)CC2)c1C` (stereo not drawn)?
Gal4-VP16 FLuc: -10.4%; IL1B secr inh: inconclusive; TDP1 cell CPT: -6.3%; ELG1 repair inh: -7.0%; TDP1 cell noCPT: 18.4µM*; RORg inh: 0.0%

How did COc1cc(CN2CCC(CO)(CCOc3ccccc3)CC2)cc(OC)c1OC do in these assays?
Gal4-VP16 FLuc: -8.0%; IL1B secr inh: 7.7; TDP1 cell CPT: -2.2%; ELG1 repair inh: 3.7%; TDP1 cell noCPT: -11.4%; RORg inh: -35.9%

Results for O=c1[nH]nc(-c2ccc(F)cc2)cc1Cc1ccc(F)cc1 ?
Gal4-VP16 FLuc: -4.0%; IL1B secr inh: 67.2; TDP1 cell CPT: inconclusive; ELG1 repair inh: -9.1%; TDP1 cell noCPT: -17.9%; RORg inh: 17.9%

How did COc1cc(/C=C/c2nc(C#N)c(N3CCCCCC3)o2)cc(OC)c1OC do in these assays?
TDP1 cell CPT: 14.6µM*; TDP1 cell noCPT: 16.4µM*

What do the screens show for `Cn1c(SCC(=O)N2CCCC2=O)nnc1-c1ccccc1F`?
Gal4-VP16 FLuc: -6.7%; IL1B secr inh: 11.8; TDP1 cell CPT: 0.8%; ELG1 repair inh: -23.8%; TDP1 cell noCPT: 22.1%; RORg inh: 3.7%

How did CCN1CCN(c2cc(C(C)C)nc3c(-c4ccccc4)c(C)nn23)CC1 do in these assays?
Gal4-VP16 FLuc: -11.2%; TDP1 cell CPT: 11.6µM*; ELG1 repair inh: inconclusive; TDP1 cell noCPT: 20.6µM*; RORg inh: -21.6%
